# Inconclusive results are not listed. Activity calls are given as the source filed them. Unless noted, calls follow the shape of the dose curve; as a rule, active = well fitted inhibition curve with a large enough effect; inconclusive = small, poorly fitted or top-dose-only effect; inactive = no such curve, though single readings can be large or run the other way.
# Tests used:
# [1] = Cell Proliferation Assay Versus the ED40515 IL2 Dependent ATL cell lines (AID 1053195; calls by dose curve); conditions: ED40515 IL2-dependent ATL cells
# In short: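 IL2-dependent ED40515 ATL cells grown with IL2, 1000 cells/well in phenol red-free RPMI + 5% FBS, exposed 48 hours at 37C. Viability by CellTiter-Glo luminescence after 15 min at RT; 9.2 uM bortezomib as control.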
# [2] = High-throughput drug toxicity screening in the BPDCN cell line Gen2.2 (AID 1224824; call rule not given here;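 also: cells exposed to compounds for 48 h before reading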); conditions: Gen2.2 BPDCN cells; at 45.8 µM (top of the series) unless noted
# In short: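 Seed 500 exponentially growing Gen2.2 cells/well; add compounds by pin tool; incubate 48 h, 37 °C, 5% CO2; add CellTiter-Glo, 15 min RT; read luminescence. % activity vs DMSO (100%) and bortezomib (0%).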
# [3] = High-throughput drug toxicity screening in the BPDCN cell line Cal-1 (AID 1224825; call rule not given here); conditions: Cal-1 BPDCN cell viability, qHTS; at 45.8 µM (top of the series) unless noted
# In short: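 Cal-1 cells, 500 per well in phenol-red-free RPMI with 10% FBS, exposed to compounds for 48 hours at 37C, 5% CO2. Viability read by CellTiter-Glo luminescence; percent activity normalized to DMSO (100%) and 9.2 uM bortezomib final (0%).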
# [4] = qHTS assay for measurement of the activity of small molecule inhibitors on Zika virus induced Caspase-3 activity in human iPSC derived neural progenitor cells (hNPCs) (AID 1224857); conditions: hNPCs ZIKV-induced caspase-3/7, Caspase-Glo luminescence, 6 h; series mostly up to 45.7 µM; also: nearly all actives have a fitted effect of over 65% in size; also: potency is read from the fitted curve at half-maximal effect
# In short: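 Human iPSC-derived neural progenitor cells pretreated 1 hr with compounds, then infected with Zika virus (2 FFU/cell) for 6 hours at 37 C. Caspase-3/7 measured by Caspase-Glo luminescence; % inhibition calculated from induction scaled to uninfected (0%) and infected (100%) wells.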
# [5] = qHTS assay for measurement of the activity of small molecule inhibitors on Zika virus induced Caspase-3 activity in human astrocytoma cells (AID 1224859); conditions: SNB-19 ZIKV-induced caspase-3/7, luminescence, 6 h; series mostly up to 45.7 µM; also: potency is read from the fitted curve at half-maximal effect
# In short: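 SNB-19 astrocytoma cells, 250/well, pretreated 1 h with compounds, then Zika virus at 2 FFU/cell for 6 h at 37 C; Caspase-Glo 3/7 luminescence after 30 min; percent inhibition normalised to uninfected and infected controls.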
# [6] = qHTS Screen of the MIPE 4.0 Collection Against Ewings Sarcoma (RDES) (AID 1259252); conditions: RD-ES Ewing sarcoma viability, CellTiter-Glo, 48 h; series mostly up to 45.8 µM; also: nearly all actives have a fitted effect of over 35% in size; also: potency is read from the fitted curve at half-maximal effect
# In short: (§1)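 Viability screen: 48 h incubation at 37C, 95% humidity, 5% CO2 with serially titrated compound, followed by CellTiter-Glo readout.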
# [7] = qHTS Screen of the MIPE 4.0 Collection Against Ewings Sarcoma (TC71) (AID 1259253); conditions: TC71 Ewing sarcoma viability, CellTiter-Glo, 48 h; series mostly up to 45.8 µM; also: nearly all actives have a fitted effect of over 40% in size; also: potency is read from the fitted curve at half-maximal effect
# In short: as §1
# [8] = qHTS Screen of the MIPE 4.0 Collection Against Ewings Sarcoma (EW8) (AID 1259255); conditions: EW8 Ewing sarcoma viability, CellTiter-Glo, 48 h; series mostly up to 45.8 µM; also: nearly all actives have a fitted effect of over 35% in size; also: potency is read from the fitted curve at half-maximal effect;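 as to viability: 100% = DMSO-treated cells and 0% = medium-only wells without cells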
# In short: as §1
# [9] = qHTS Screen of the MIPE 4.0 Collection Against Ewings Sarcoma (TC32) (AID 1259256); conditions: TC32 Ewing sarcoma viability, CellTiter-Glo, 48 h; series mostly up to 45.8 µM; also: nearly all actives have a fitted effect of over 45% in size; also: potency is read from the fitted curve at half-maximal effect
# In short: as §1
Compound,Potency [1],"cell viability, % of control (lower = more cytotoxic) [2]",viability (% of control) [3],Potency [4],Potency [5],Potency [6],Potency [7],Potency [8],Potency [9]
Cc1cc(-c2nnc3n2CCCCC3)c(C)n1-c1ccc(F)cc1,11.8 µM (active),,,,,,,,
COCC(=O)NCC=Cc1ccc2ncnc(Nc3ccc(Oc4ccc(C)nc4)c(C)c3)c2c1,4.69 µM (active),222%,20.7%,inactive,inactive,20.9 µM (active),23.5 µM (active),,
O=C(C1CC1)N1CC[C@@H](Cn2c(-c3ccc(-c4ccc5occc5c4)cc3)nc3cnccc32)C1,16.6 µM (active),133%,95.4%,inactive,inactive,inactive,16.6 µM (active),13.2 µM (active),
CC(C)(N)C(=O)N[C@H](COCc1ccccc1)C(=O)N1CCC2(CC1)CN(S(C)(=O)=O)c1ccccc12,11.8 µM (active),14.7%,71%,inactive,inactive,20.9 µM (active),29.6 µM (active),20.9 µM (active),
CC(c1cc2ccccc2s1)N(O)C(N)=O (stereo not given),67.9 µM (active),150%,110%,inactive,inactive,inactive,inactive,inactive,inactive
O=C(Nc1ccc(F)c(C(F)(F)F)c1)Nc1nnc(-c2ccncc2)s1,0.935 µM (active),131%,101%,inactive,inactive,,,,
CCC(C)(C)C(=O)O[C@H]1C[C@@H](C)C=C2C=C[C@H](C)[C@H](CC[C@@H]3C[C@@H](O)CC(=O)O3)[C@H]21,3.17 µM (active),26.7%,59.6%,inactive,inactive,23.5 µM (active),11.8 µM (active),18.7 µM (active),3.72 µM (active)
O=C(OCC#CCSc1nnc(-c2ccc3ccccc3c2)o1)c1cc2ccccc2s1,11.8 µM (active),,,,,,,,
COc1c(Cl)cc2c([nH]c3cnccc32)c1NC(=O)c1cccnc1C,33.2 µM (active),41.9%,77.1%,inactive,inactive,0.59 µM (active),,,
COc1ccc(CC2=NN3C([C@@H](CCc4ccccc4)[C@@H](C)O)=NC(C)C3C(=O)N2)cc1OC (stereo not given in full),10.5 µM (active),276%,115%,9.35 µM (active),10.5 µM (active),inactive,inactive,inactive,inactive
COc1cc2c(cc1OC)CN(CCc1ccc(NC(=O)c3cccc4c(=O)c5cccc(OC)c5[nH]c34)cc1)CC2,16.6 µM (active),238%,104%,inactive,inactive,10.5 µM (active),20.9 µM (active),,
CC(C)OC(=O)C1=CN(C(=O)c2ccc(F)c(F)c2)CC(C)(C)c2c1[nH]c1ccccc21,4.18 µM (active),115%,108%,inactive,inactive,inactive,inactive,inactive,inactive
C#Cc1cccc(Nc2ncnc3cc(OCCOC)c(OCCOC)cc23)c1,9.35 µM (active),24.7%,10.9%,inactive,inactive,4.18 µM (active),14.8 µM (active),23.5 µM (active),20.9 µM (active)
O=C(Nc1cccnc1)N1CCC(Cc2cccc(Oc3ccc(C(F)(F)F)cn3)c2)CC1,5.9 µM (active),147%,52.7%,inactive,inactive,18.7 µM (active),16.6 µM (active),,
CN(C)C(=O)c1ccc(S(=O)(=O)c2ccc(NC(=O)[C@@](C)(O)C(F)(F)F)c(Cl)c2)cc1,0.332 µM (active),41.1%,20.3%,inactive,inactive,20.9 µM (active),18.7 µM (active),inactive,
Nc1nc2ccc(OC(F)(F)F)cc2s1,23.5 µM (active),93.2%,103%,inactive,inactive,,,,
CC(=O)NC(C)c1ccc(Oc2ccc(OC(C)C)cc2)cc1 (stereo not given),13.2 µM (active),281%,98.5%,inactive,inactive,inactive,8.33 µM (active),6.62 µM (active),inactive
Oc1cccc(-c2nc(N3CCOCC3)c3oc4ncccc4c3n2)c1,0.743 µM (active),8.19% [at 92.2 µM],17.8% [at 92.2 µM],inactive,inactive,0.96 µM (active),0.152 µM (active),0.429 µM (active),
COc1ccc2c3n(c(=NC(=O)c4cccnc4)nc2c1OC)CCN3,4.18 µM (active),9.57%,12.7%,inactive,inactive,2.09 µM (active),10.5 µM (active),20.9 µM (active),8.33 µM (active)
Cc1ccnc(NS(=O)(=O)c2ccc(NC(=O)Nc3ccc(S(=O)(=O)Nc4nccc(C)n4)cc3)cc2)n1,23.5 µM (active),75.2%,24.4%,inactive,inactive,,,,
CCn1c(-c2nonc2N)nc2cnc(Oc3cccc(NC(=O)c4ccc(OCCN5CCOCC5)cc4)c3)cc21,0.59 µM (active),84.4%,33.2%,inactive,inactive,5.9 µM (active),13.2 µM (active),11.8 µM (active),5.9 µM (active)

Compound,Potency [1],"cell viability, % of control (lower = more cytotoxic) [2]",viability (% of control) [3],Potency [4],Potency [5],Potency [6],Potency [7],Potency [8],Potency [9]
CCN(c1ccccc1)c1cc(NC)[n+](C)c(C)n1,18.7 µM (active),138%,119%,inactive,inactive,7.43 µM (active),inactive,inactive,16.6 µM (active)
CC(C)(Sc1ccc(CCN(CCCCC2CCCCC2)C(=O)NC2CCCCC2)cc1)C(=O)O,18.7 µM (active),75.1%,7.76%,inactive,inactive,14.8 µM (active),inactive,4.69 µM (active),
S=C(NCc1ccc2c(c1)OCO2)N1CCN(c2ncnc3c2oc2ccccc23)CC1,0.0662 µM (active),387% [at 92.2 µM],56.7% [at 92.2 µM],inactive,inactive,1.91 µM (active),7.62 µM (active),4.81 µM (active),
Cc1c(CCOc2ccc(C(=O)O)cc2)c2cc(Cl)ccc2n1C(c1ccccc1)c1ccccc1,23.5 µM (active),222%,96.5%,inactive,inactive,18.7 µM (active),16.6 µM (active),14.8 µM (active),
CC1(C)CNc2cc(NC(=O)c3cccnc3NCc3ccncc3)ccc21,23.5 µM (active),230%,69.9%,inactive,inactive,1.05 µM (active),2.35 µM (active),23.5 µM (active),5.26 µM (active)
CN(C(=O)c1ccc(F)cc1C(F)(F)F)C1CCN(c2nnc(-c3ccnn3C)c3ccccc23)CC1,2.96 µM (active),13.6%,80.2%,inactive,inactive,20.9 µM (active),,,
CCc1cc(Nc2nccc(-c3c(-c4ccc(OC)c(C(=O)Nc5c(F)cccc5F)c4)nc4ccccn34)n2)c(OC)cc1N1CCC(N2CCN(S(C)(=O)=O)CC2)CC1,1.66 µM (active),179%,79.3%,inactive,inactive,26.4 µM (active),18.7 µM (active),18.7 µM (active),16.6 µM (active)
Cc1cc([C@@H](C)Nc2ccccc2C(=O)O)c2nc(N3CCOCC3)cc(=O)n2c1,1.05 µM (active),13.7% [at 92.2 µM],27.7% [at 92.2 µM],inactive,inactive,3.03 µM (active),34 µM (active),42.9 µM (active),34 µM (active)
Cc1cc(-c2ccc(CC(=O)Nc3ccc(-c4cccnc4)cc3)cc2)ccn1,4.18 µM (active),255%,20.4%,inactive,inactive,20.9 µM (active),16.6 µM (active),18.7 µM (active),
CC(C)c1onc(-c2c(Cl)cccc2Cl)c1COc1ccc(/C=C/c2cccc(C(=O)O)c2)c(Cl)c1,20.9 µM (active),,,,,,,,
O=C(O)c1ccc(-c2c[nH]c3ccc(-c4ccccc4)cc23)cc1C1CCCC1,5.26 µM (active),,,,,,,,
CC[C@H](Nc1ncnc2nc[nH]c12)c1nc2cccc(F)c2c(=O)n1-c1ccccc1,5.9 µM (active),4.94%,18.8%,inactive,inactive,2.35 µM (active),2.96 µM (active),2.64 µM (active),2.96 µM (active)
Cc1cnc(Nc2ccc(OCCN3CCCC3)cc2)nc1Nc1cccc(S(=O)(=O)NC(C)(C)C)c1,20.9 µM (active),112%,72.4%,inactive,inactive,inactive,inactive,inactive,
O=C(Nc1nc2ccccc2n1CCN1CCOCC1)c1cccc([N+](=O)[O-])c1,10.5 µM (active),43.3%,4.89%,inactive,inactive,20.9 µM (active),23.5 µM (active),20.9 µM (active),18.7 µM (active)
OC[C@H](Cc1ccccc1)Nc1nc(Oc2ccc3c(c2)CCC3)nc2c1ncn2Cc1ccc(-c2ccccc2)cc1,13.2 µM (active),408%,56.2%,inactive,inactive,,,,6.62 µM (active)
C[C@@H]1CN(Cc2ccc(F)cc2)[C@@H](C)CN1C(=O)c1cc2c(C(=O)C(=O)N(C)C)cn(C)c2cc1Cl,16.6 µM (active),160%,70.3%,inactive,inactive,,,23.5 µM (active),
Nc1cccc(S(=O)(=O)N2CCCN(S(=O)(=O)c3ccc4c(c3)OCCO4)CC2)c1,16.6 µM (active),162%,104%,inactive,inactive,inactive,16.6 µM (active),,inactive
COc1ccc(-c2c(-c3ccc(O)cc3O)n[nH]c2C)cc1,2.09 µM (active),96.4% [at 92.2 µM],61.9% [at 92.2 µM],inactive,inactive,,,,inactive
Cc1csc(NC(=O)c2sc3nc4c(c(C(F)(F)F)c3c2N)CCC4)n1,18.7 µM (active),36.4%,93.3%,23.5 µM (active),inactive,1.48 µM (active),4.18 µM (active),13.2 µM (active),6.62 µM (active)
O=C(O)[C@@H](c1ccc(OCc2ccc3ccccc3n2)cc1)C1CCCC1,26.4 µM (active),125%,73.2%,16.6 µM (active),13.2 µM (active),,inactive,inactive,inactive
COc1ccc2nc(S(=O)Cc3ncc(C)c(OC)c3C)[nH]c2c1 (stereo not given),23.5 µM (active),138%,96.8%,inactive,inactive,16.6 µM (active),,inactive,

# Reference: PubChem BioAssay (NCATS)
